The target in the first assay is C8orf86. The assay can be described thus: pooled miR-30 sensor sort-seq; sequence = guide strand. Conditions: shRNA.
ATTGCTTCTAATCAACTCCTCA: the sensor-assay potency score (higher = more potent) turned out to be 0.067.

TTGTCTCTCTGTTCGCTGCTCA had a sensor-assay potency score (higher = more potent) of 0.291.

TTTCCTTCCCTTCTGTCCCAAA came in with a sensor-assay potency score (higher = more potent) of -1.07.

For the sequence TTTGAAGAAACCACAGATGCGA, the sensor-assay potency score (higher = more potent) was 0.17.

The target of another assay is C9orf100. The assay is described as above. Conditions: shRNA.
Turning to TTTCTTTAGCTGCTCCTGCAGG, the sensor-assay potency score (higher = more potent) is -0.717.

As to TAAGCAGTAGCTTCTCATGAGG, the sensor-assay potency score (higher = more potent) was -1.31.

As for TCAGACTGTGGTACCAGCGTGA, the sensor-assay potency score (higher = more potent) amounted to 0.191.

TTGATGGTCAGGGCTGTTGGGA had a sensor-assay potency score (higher = more potent) of -1.1.

Consider ATCTGGAGTAGCTTGGTCCAGG, for which the sensor-assay potency score (higher = more potent) is -1.26.

Consider TATTTTTCTTTAGCTGCTCCTG, for which the sensor-assay potency score (higher = more potent) is -0.997.

With TTCTTGGTAGCGCCGCTCGGTC, the sensor-assay potency score (higher = more potent) is -1.6.

TTGGTTATAGAGCTCCAAGTGG returned a sensor-assay potency score (higher = more potent) of -0.209.

On to TTATAGAGCTCCAAGTGGCGGC, for which the sensor-assay potency score (higher = more potent) is -0.479.

With TCGGTCTCTAGCAGCTCCCGGG, the sensor-assay potency score (higher = more potent) is -1.38.

On to TGAAGCCGTACAAACCTCCGGA, for which the sensor-assay potency score (higher = more potent) stood at 0.131.

Sequence AAATTGGTTATAGAGCTCCAAG returned a sensor-assay potency score (higher = more potent) of -1.5.

In a further assay the target is C9orf172. The assay is described as above. The settings on record: shRNA.
For TTGATGTCCTGGTACACGGTCG, the sensor-assay potency score (higher = more potent) is -0.476.

The sequence TTGGCCTCGACGAACTCGCAAA displayed a sensor-assay potency score (higher = more potent) of -1.39.

On to TCTCGGACAGGGACAGTGCGGC, for which the sensor-assay potency score (higher = more potent) is -0.804.

TTGTCAGTGATGGTGATCTCGG returned a sensor-assay potency score (higher = more potent) of -1.12.

Sequence TCATCAGGTCGTCCTCGTCGGC came in with a sensor-assay potency score (higher = more potent) of -1.75.

As for TAGGTGTAGCAGCTGTGGCAGG, the sensor-assay potency score (higher = more potent) is -0.976.

In turn, TACCTTCCGAAGTCCTCCGTGT registered a sensor-assay potency score (higher = more potent) of -0.162.

TAGTAGGCGTCGAAGGTTGGGC came in with a sensor-assay potency score (higher = more potent) of -0.683.

Take TATGAGTCGCTGGGCGTCGGGG: the sensor-assay potency score (higher = more potent) was -1.22.

The sequence TAGTAGGTGTAGCAGCTGTGGC displayed a sensor-assay potency score (higher = more potent) of -1.29.

Turning to TTGAACATGGTCTCGGTGCGCC, the sensor-assay potency score (higher = more potent) was -0.301.

As to ATGATCATGCACATGAAGGGGC, the sensor-assay potency score (higher = more potent) worked out at 0.238.

The target in another assay is C9orf30. The assay is described as above. Conditions: shRNA.
With TTACAGGTTACTGACCGCCAAG, the sensor-assay potency score (higher = more potent) was -1.66.

ATCACTTTTCTTACATTCCAGC: the sensor-assay potency score (higher = more potent) is -1.2.

AGAACTTCCATTTTTATCCTGT registered a sensor-assay potency score (higher = more potent) of -0.0866.

As for TATTCTGACAGCTGAACACGAG, the sensor-assay potency score (higher = more potent) is -0.517.

TTATTGAGAACTTCCATTTTTA registered a sensor-assay potency score (higher = more potent) of -0.9.

The sequence TTATCCTGTGTTCCTCCTCTGC came in with a sensor-assay potency score (higher = more potent) of -1.19.

Regarding TTGTTGATGGTGTTCTTCCTCA, the sensor-assay potency score (higher = more potent) was -0.2.

TTTATTGAGAACTTCCATTTTT returned a sensor-assay potency score (higher = more potent) of -0.999.

For TTAAATGAGGAAACAGGCCATT, the sensor-assay potency score (higher = more potent) is -1.27.

For TTCAGAAGACTATAACAGCTTC, the sensor-assay potency score (higher = more potent) was -0.358.

TATACTTTTCTACTAAAGCCAG had a sensor-assay potency score (higher = more potent) of -0.895.

For TTTTCTTACATTCCAGCACATA, the sensor-assay potency score (higher = more potent) is -1.58.

Values taken from the OligoGym collection.
Note: reference of the scale not given here.
